# High-throughput results from PubChem.
# Compounds with a hit are over-represented: about 3.6% of the library has one in this group of screens.
# IMPase Li cell = qHTS Assay for Identifying the Cell-Membrane Permeable IMPase Inhibitors: Potentiation with Lithium | Potency, µM (highest dose often 59.4 µM), for the others: at the highest dose activity, negative = IMPase inhibition, actives largely listed as inhibitors | 210,000 tested, 0.35% active | CHO-M1 cells, IP1 TR-FRET (IP-One), carbachol + lithium;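 further: IP1 builds up when IMPase is blocked and the TR-FRET signal falls; plate controls were basal vehicle for no effect and high inhibitor control for full effect; nearly all actives have a fitted effect of over 50% in size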
#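 Concentration–response in CHO-M1 cells, lithium-potentiated; 30 min at 37C. IP1 detected by competitive TR-FRET after 10 min lysis at RT. Hill-fitted AC50.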
# NPSR antag = qHTS Assay for Antagonists of the Neuropeptide S Receptor: cAMP Signal Transduction. Q6W5P4. CHO-NPSR cells, cAMP TR-FRET, antagonist mode. Potency, µM (series often up to 38.3 µM), for inactives: top-dose activity change, negative = inhibition, usual class: inhibitors. 220,000 tested, 1% active; further: on the % scale 0 is the no-effect control and ±100 the full control effect; nearly all actives have a fitted effect of over 50% in size
# JMJD2E inh = qHTS Assay for Inhibitors of Human Jumonji Domain Containing 2E (JMJD2E). Lysine-specific demethylase 4E (Homo sapiens), B2RXH2. JMJD2E catalytic domain, FDH-coupled NADH fluorescence (FDH is formaldehyde dehydrogenase). Potency, µM (series often up to 57.1 µM), for the others: at the highest dose activity change, negative = inhibition, usual class: inhibitors. 230,000 tested, 1.6% active; active means well fitted inhibition curve with a large enough effect, not every such curve was filed as active; inconclusive means small, poorly fitted or top-dose-only effect, or another doubt; inactive means no such curve, though single readings can be large or run the other way;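 further: 0% = wells with enzyme and -100% = buffer wells without enzyme; nearly all actives have a fitted effect of over 50% in size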
# GCN5L2 inh = qHTS Assay for Inhibitors of GCN5L2; Potency, µM (highest dose often 58.9 µM), inactives show at the highest dose activity change, negative = inhibition, usual class: inhibitors; AID 504327, 2011; 390,000 tested, 0.21% active; Histone acetyltransferase KAT2A (Homo sapiens), Q92830; GCN5L2 HAT assay, ThioGlo1 CoA-SH fluorescence; further: on the % scale 0 is the no-effect control and ±100 the full control effect
# Target sequence (Q92830 whole entry, looked up): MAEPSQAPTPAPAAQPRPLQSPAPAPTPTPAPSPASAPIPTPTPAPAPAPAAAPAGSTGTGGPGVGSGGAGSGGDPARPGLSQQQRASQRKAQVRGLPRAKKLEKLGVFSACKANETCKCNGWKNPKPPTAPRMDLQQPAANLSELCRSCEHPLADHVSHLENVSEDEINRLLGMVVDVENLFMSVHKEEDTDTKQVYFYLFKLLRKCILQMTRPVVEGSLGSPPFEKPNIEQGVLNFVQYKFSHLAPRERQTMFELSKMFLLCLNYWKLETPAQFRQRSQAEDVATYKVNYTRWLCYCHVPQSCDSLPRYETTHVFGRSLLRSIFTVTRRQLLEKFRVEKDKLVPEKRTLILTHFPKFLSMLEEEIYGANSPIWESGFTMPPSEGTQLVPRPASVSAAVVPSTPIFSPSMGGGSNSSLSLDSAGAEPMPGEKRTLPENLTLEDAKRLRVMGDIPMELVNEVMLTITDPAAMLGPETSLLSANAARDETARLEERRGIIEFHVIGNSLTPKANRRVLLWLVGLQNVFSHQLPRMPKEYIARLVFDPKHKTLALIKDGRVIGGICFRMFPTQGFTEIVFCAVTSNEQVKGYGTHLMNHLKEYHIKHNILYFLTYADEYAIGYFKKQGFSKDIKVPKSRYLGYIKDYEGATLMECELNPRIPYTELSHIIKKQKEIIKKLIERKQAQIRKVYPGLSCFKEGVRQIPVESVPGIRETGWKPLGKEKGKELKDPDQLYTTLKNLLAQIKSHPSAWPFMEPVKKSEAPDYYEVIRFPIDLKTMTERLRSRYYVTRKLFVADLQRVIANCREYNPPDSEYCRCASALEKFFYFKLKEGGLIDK
#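 Preincubate 20nM GCN5L2 with compound 15 min, RT → add 50uM ThioGlo1 + 75uM H3(1-25) + 70uM acetyl-CoA → read fluorescence 0 and 20 min. Primary qHTS; fluorescent artifacts likely.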
# Sfp PPTase inh = qHTS Assay for Inhibitors of Bacillus subtilis Sfp phosphopantetheinyl transferase (PPTase); 4'-phosphopantetheinyl transferase ffp (Bacillus subtilis), Q9F4F7; Biochemical Sfp PPTase activity, qHTS; Potency, µM, inactives show largest response in the series, negative = inhibition, hits mostly inhibitors; 310,000 tested, 3.5% active; AID 1490, 2009;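 further: the enzyme is Sfp with the accession as filed and its product quenches rhodamine fluorescence; 0% = enzyme reaction without inhibitor and -100% = no enzyme wells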
#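 Buffer: 50 mM Hepes-Na pH 7.6, 10 mM MgCl2, 0.01% Nonidet P-40, 0.01% BSA. Enzyme 15 nM, pre-exposed to compound 15 min; substrates then added and fluorescence change tracked over 30 min.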
# Epigenetic reg = Quantitative High-Throughput Screen for Regulators of Epigenetic Control. murine LDR cells, GFP reporter derepression, 30 h. Potency, µM (titrated, usually from 53.9 µM), for inactives: top-dose GFP activation, actives largely listed as activators. 280,000 tested, 0.2% active; further: % of control where 0% means no effect; nearly all actives have a fitted effect of over 60% in size
#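 Readout is the number of GFP-expressing murine LDR cells, counted by cytometry following washing. Cells were treated with compound for 30 h at 37 C; the stably integrated CMV-GFP locus is normally silent.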
# The depositor's hits bear a star; ? = inconclusive; · = not tested or not shown; [ ] = another dose, or the depositor's remark. Unless noted, the call rests on the fitted dose curve; in most records, active means well fitted curve in the direction sought with a large enough effect; inconclusive means small, poorly fitted or top-dose-only effect, or another doubt; inactive means no such curve, though single readings can be large; an effect the other way counts as inactive or inconclusive. Potency means the concentration at half of the fitted maximal effect.
SMILES,IMPase Li cell,NPSR antag,JMJD2E inh,GCN5L2 inh,Sfp PPTase inh,Epigenetic reg
Cc1c(Cl)cccc1NC(=O)Cn1nc(C)c2sc3ccccc3c2c1=O,·,·,·,-3%,·,-3%
CC(C)(C)OC(=O)COc1cc(OCC(=O)OC(C)(C)C)c2c(=O)cc(-c3ccccc3)oc2c1,-20%[38.3 µM],6.3µM*,2%,-7%,2%,10%
COC(=O)N[C@@H](c1cccc(C)c1)C(C(C)=O)C(=O)OC (stereo partly specified),13%,·,-3%,·,-7%,0%
Cc1nc2c(=O)[nH]c(=S)n(C)c2nc1C,-1%,7%,3%,?,4.5µM*,-4%
Cc1cccc(NC(=O)C2C3C=CC(C4CC34)C2C(=O)O)c1 (stereo unspecified),14%,?,0%,0%,50µM*,0%
COc1cccc(/C=C2/Sc3ccc(C(=O)NCCN4CCCCCC4)cc3NC2=O)c1,·,·,·,-3%,45µM*,·
CCNc1ncc2nc(-c3ccc(OC)cc3)c(=O)n(CCC#N)c2n1,-14%,·,·,-13%,-2%,·
CC1CCN(CCOCCOc2ccc(Cl)cc2Br)CC1,·,7%[46.1 µM],2%,-2%,56µM*,-1%
CC(C)C1Cc2c(C#N)c(N)sc(=S)c2CO1 (stereo unspecified),-20%[38.3 µM],?,-1%,-16%,28µM*,1%
O=C(c1ccc2c3c(cccc13)CC2)C1CCCN(C(=O)c2ccc(=O)[nH]c2)C1 (stereo unspecified),5%,-2%,?,2%,50µM*,-3%
CCOC(=O)c1cn(-c2ccc(F)c(F)c2F)c2c(F)c(F)c(F)cc2c1=O,11%[38.3 µM],-17%[46.1 µM],-3%,5%,11%,0%
c1ccc(-c2nnc3sc(-c4ccncc4)nn23)cc1,31%[38.3 µM],2%[46.1 µM],-21%,-3%,-19%,-1%
CC1CCN(c2ccc(/C=N/n3nnnc3N)cc2[N+](=O)[O-])CC1,2%[38.3 µM],-18%[46.1 µM],-5%,0%,11%,-1%
S=C(NCCc1ccccc1)Nc1c(Cl)cccc1Cl,·,-8%,11%,0%,32µM*,1%
CC(C)OC(=O)[C@@H]1CC[C@H](C)[C@@H](CCCCO)O1,5%,·,14%,·,-3%,0%
CCc1ccc(NCc2cc3ccc(OC)cc3n(CC(=O)Nc3ccccc3OC)c2=O)cc1,·,·,·,-7%,·,-1%
COc1ccc(NC(=O)N2CCOc3ccc(Cl)cc32)cc1,·,·,·,-8%,·,0%
CNC[C@@H](SC)c1ccc(O)c(O)c1,1%,·,·,·,·,·
Cc1cc(NC(=O)/C=C/c2ccco2)ccc1NC(=O)c1ccccc1,11%,24%,-4%,3.2µM*,13µM*,0%
CCOC(=S)SCC(=O)Nc1ncc(C)s1,·,45%,-2%,-13%,16µM*,17%
COc1ccc2c(c1)C(=O)/C(=C/C=C/c1ccccc1)CC2,20%,?,6%,-8%,-13%,2%
Cc1ccc(NC(=O)c2cc(N3C(=O)CCC3=O)ccc2N2CCOCC2)cc1,10%,7%,-14%,-5%,10%,0%
COc1ccc(CCn2c(SCC(=O)Nc3cc(C)on3)nc3ccsc3c2=O)cc1OC,11µM*,-2%[46.1 µM],-10%,-2%,0%,3%
CCOC(=O)c1sc(SC)nc1N,9%,12%,2%,-1%,14%,0%
O=C(COC(=O)/C=C/c1cccc(Br)c1)NCCc1ccccc1,·,·,·,0%,·,·
SMILES,IMPase Li cell,NPSR antag,JMJD2E inh,GCN5L2 inh,Sfp PPTase inh,Epigenetic reg
N#CC(C#N)=C1c2cc(S(=O)(=O)NCCO)ccc2-c2ccc(S(=O)(=O)NCCO)cc21,·,-11%,-22%,-4%,56µM*,3%
Cc1cc(C)c2nc(-c3ccccn3)cc(C(=O)NCCc3ccc(S(N)(=O)=O)cc3)c2c1,-25%,-51%,?,-9%,28µM*,5%
O=C(NCc1ccccc1)c1ccc(Cc2nc3ccccc3[nH]2)cc1,·,·,·,·,·,0%
COc1ccc(NC(=O)c2sc3nc(C)c(C(=O)Nc4ccc(C)cc4C)c(-c4cccs4)c3c2N)cc1,·,·,·,-5%,·,?
COC(=O)N[C@@H](CCc1ccccc1)/C(C(=O)OC)=C(\C)NCc1ccccc1,12%,·,-3%,·,-13%,-1%
Cc1cc(C)c2[nH]c(=O)c(CN(CC3CCCO3)C(=S)NCc3ccco3)cc2c1 (stereo unspecified),6%,2%,?,-1%,-5%,12%
CN(C)CCCN(C(=O)CCOc1ccccc1)c1nc2c(F)cccc2s1,-1%,17%,2%,-5%,50µM*,?
S=c1[nH]nc(-c2ccc(Br)cc2)n1Cc1ccco1,33%[38.3 µM],-7%[46.1 µM],-13%,-3%,-14%,5%
Cc1cc(C)n(CC(=O)Nc2cc(F)ccc2F)c(=O)c1C#N,·,·,·,-6%,·,0%
CCOC(=O)C1=C(C)N=c2s/c(=C/c3cccc([N+](=O)[O-])c3O)c(=O)n2C1c1ccccc1 (stereo unspecified),·,·,·,1%,50µM*,·
Oc1ccc(/C=N/Nc2nc(-c3cccnc3)nc3ccccc23)c(O)c1,·,39%,22µM*,2%,-13%,-7%
Cc1cc(C(=O)CSc2nncs2)c(C)n1Cc1ccco1,-1%,5%,-16%,-3%,-14%,4%
C=C(C)CSC1=C(C#N)C(c2ccsc2)CC(=O)N1 (stereo unspecified),14%[38.3 µM],-5%[46.1 µM],?,-5%,28µM*,1%
CCCCCCCCCCCCCC[N+](C)(C)Cc1ccccc1,·,·,·,-3%,40µM*,·
O=C(N/N=C/c1c(O)ccc2ccccc12)c1[nH]ncc1Br,-1%,-5%,32µM*,-14%,-21%,0%
CSCC[C@H](NC(=O)[C@H](CC(C)C)NC(=O)[C@@H]1CCCN1C(=O)[C@H](Cc1ccccc1)NC(=O)[C@H](Cc1ccccc1)NC(=O)[C@@H]1CCC(=O)N1)C(N)=O,·,·,·,0%,-17%,·
COc1ccccc1CCNC(=O)CSc1nc(-c2ccco2)cc(C(F)(F)F)n1,-29%[38.3 µM],3%[46.1 µM],7%,-7%,-13%,3%
